Assay outcomes (PubChem BioAssay)
IL-1B inflam inh = blocks inflammasome-driven IL-1 beta release. activity change, % at 57.5 µM. hit rate 4.7% among 360,000. THP-1 LPS/ATP IL-1B secretion, AlphaLISA, 16 h; active compounds read low. AID 743279; in the data active = activity change below about -50%; inconclusive = mostly about -30% to -49%
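THP-1 cells pretreated 1 hr with compounds (up to 57.5 uM final), then stimulated with LPS (250 ng/mL final) plus ATP (1.25 mM final); secreted IL-1B measured by AlphaLISA after 16 hr, decreased signal indicating inhibition.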
SW480 rereplic = induces DNA re-replication in SW480 colon adenocarcinoma cells | SW480 DNA re-replication, Hoechst DNA content imaging, 48 h | Potency, µM (doses to about 46.1 µM), most hits filed as activators | hit rate 1.8% among 340,000 | AID 624297; also: nearly all actives have a fitted effect of over 55% in size
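Readout is total intensity of Hoechst-stained nuclei, excited at 405 nm and collected at 500-530 nm. Compound treatment lasted 48 hr at 37 C in 5% CO2 before staining.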
MCF10A rereplic = inducers of DNA re-replication in MCF 10A breast cells; MCF 10A DNA re-replication, Hoechst nuclear intensity, 48 h; Potency, µM (doses to about 46.1 µM), usual class: activators; hit rate 2.9% among 350,000; also: nearly all actives have a fitted effect of over 50% in size
KB-3-1 tox = KB-3-1 parental cell cytotoxicity. KB-3-1 viability, CellTiter-Glo ATP luminescence, 72 h. Potency, µM (series often up to 46.1 µM), usual class: cytotoxic. hit rate 1.4% among 400,000. AID 1347075; also: nearly all actives have a fitted effect of over 60% in size
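Here the drug-naive KB-3-1 line serves as comparator for MDR sub-line selectivity; cells received compound titrations, 72 h at 37 °C, then CellTiter-Glo readout.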
KB-V1 cytotox = kills drug-selected multidrug resistant KB-V1 cells; hit rate 3.4% among 400,000; Potency, µM (titrated, usually from 46.1 µM), actives largely listed as cytotoxic; AID 1347076; KB-V1 MDR cells viability, CellTiter-Glo, 72 h; also: nearly all actives have a fitted effect of over 60% in size
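Following 72 h at 37 degrees C with compound, KB-V1 cell viability was read by CellTiter-Glo luminescence, medium being phenol-red-free DMEM plus 10% FBS; concentration-response parameters came from normalized, curve-fitted qHTS data.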
A number is an active result; – = inactive; ? = inconclusive; · = no result shown; [ ] = remark or other dose. This is a sample that favours compounds with a hit; in the whole collection about 9.9% have one here. Unless noted, calls follow the shape of the dose curve; as a rule, active = well fitted curve in the direction sought with a large enough effect; inconclusive = small, poorly fitted or top-dose-only effect, or another doubt; inactive = no such curve, though single readings can be large; an effect the other way counts as inactive or inconclusive.

SMILES | IL-1B inflam inh | SW480 rereplic | MCF10A rereplic | KB-3-1 tox | KB-V1 cytotox
CC(C)Sc1nc2ccccc2n1CC(=O)NCc1ccc2c(c1)OCO2 | – | – | – | – | 15µM
CSc1nsc2nc(=O)c(/C=C3\C(C)=Nc4ccc(C)cc43)c(N)n12 | – | ? | 9.2µM | ? | –
CCOC(=O)C1=C(Cc2ccc(F)cc2)C(=O)c2ccccc2C1=O | -71.1 | – | ? | – | –
O=C(Nc1ccc(-c2nnc3n2CCCCC3)cc1)c1ccco1 | – | – | – | – | ?
Cc1ccc2nc(-c3ccccc3)c(CN3CCSCC3)n2c1 | – | – | – | – | ?
O=[N+]([O-])c1ccccc1/C=C\C=N\N1CCN(c2ccccc2)CC1 | -53 | – | – | – | –
COc1ccc(CCC(=O)OCC(=O)Nc2c(C)n(C)n(-c3ccccc3)c2=O)cc1 | – | – | – | – | ?
O=C(O)/C=C/C(=O)N(CC1CCCO1)C1CC(=O)N(c2c(Cl)cccc2Cl)C1=O (stereo not given) | – | ? | – | – | –
Cc1ccccc1CN1CCC(CNC(=O)C2CCCN(c3ncnc4c3nc3n4CCCCC3)C2)CC1 (stereo not given) | -86 | – | – | – | ?
COc1ccc(NC(=O)CC2C(=O)N(c3ccc(F)cc3)C(=O)N2Cc2ccc3c(c2)OCO3)cc1 (stereo not given) | · | · | · | – | –
CC1=NOC(=O)/C1=C\c1ccc(-c2cccc(Cl)c2)o1 | -100 | ? | 16µM | – | ?
Cc1ccc(-c2oc3ccccc3c(=O)c2O)cc1 | – | – | 25.9µM | 20.6µM | ?
Cc1cccc(OCCn2c(-c3ccco3)nc3ccccc32)c1 | – | 6.51µM | –[0.0737 µM] | – | –
CCCCCCCN(c1ccccc1)[C@@H]1C[C@H]2CCCC(=O)N3CC[C@@H](C1)[C@@H]23 | -108 | – | ? | ? | ?
CCN(CC)CCCNC(=S)N(CCO)Cc1cc2cc3c(cc2[nH]c1=O)OCCO3 | – | – | – | – | –
CCOCCCNC(=O)C1CCN(c2cc(C)nc3c(-c4ccc(Cl)cc4)c(C)nn23)CC1 | · | · | · | – | ?
C=CCC[C@H](Cc1ccc(F)cc1)C(=O)OC[C@@H](Cc1c[nH]c2ccccc12)NC(=O)[C@@H](CC=C)CC(=O)NCCO | – | – | – | – | –
Cc1oc(-c2cccc(Cl)c2)nc1CN1CCC(C(=O)NCCc2ccc(Cl)cc2)CC1 | · | · | · | – | –
Oc1ccc2c(c1)c1c3n2CCNC3CCC1 (stereo not given) | – | – | – | – | –
COc1cc(NC2CCCCC2O)c2nc(-c3ccc(Cl)cc3)ccc2c1 (stereo not given) | – | 13µM | 13µM | ? | ?
CC(=O)C1=C(C)NC(SCC(=O)c2ccc(Cl)cc2)=C(C#N)C1c1ccco1 (stereo not given) | -62 | – | – | – | 21µM
O=C(Nc1ccc(OC(F)(F)F)cc1)C1CCN(S(=O)(=O)c2cccs2)CC1 | · | · | · | 20.6µM | –
CCOC(=O)Cc1csc(NS(=O)(=O)c2ccc3c4c(cccc24)C(=O)N3CC)n1 | – | – | ? | – | –
CC(C)(C)c1cc(NC(=O)Nc2ccc(Cl)cc2Cl)no1 | – | – | 18.4µM | – | –
CCOC(CNC(=O)Cn1nc(C)c2ccccc21)OCC | – | – | 0.731µM | ? | –
SMILES | IL-1B inflam inh | SW480 rereplic | MCF10A rereplic | KB-3-1 tox | KB-V1 cytotox
CC(C)c1nc(SCC(=O)N2c3ccccc3CC2C)c2ccccc2n1 (stereo not given) | -99.0 | – | – | – | –
CSc1cccc(Nc2cc(C(=O)NCCCN(Cc3ccccc3)C(C)C)c3ccccc3n2)c1 | · | · | · | – | 16µM
Clc1ccc(-c2cn3c(n2)-c2ccccc2C3)cc1Cl | – | – | – | – | 14.6µM
C=C(C)Cn1c2ccc(NC(=O)NCCc3ccccc3)cc2c(=O)n1C | – | · | · | – | –
COc1ccc(S(=O)(=O)Nc2ccccc2C(F)(F)F)cc1 | – | – | – | – | –
N#Cc1cc2c(=O)n3ccccc3nc2n(Cc2cccnc2)c1=O | – | 2.3µM | 12µM | – | –
COc1ccc(-n2c(SC(CN3CCCCC3)CN3CCCC3=O)nc3ccccc3c2=O)cc1 (stereo not given) | -52 | – | – | – | ?
Cc1cccc(OCCn2c(NC(=O)c3ccco3)nc3ccccc32)c1 | – | ? | – | ? | 2.31µM
Cc1nn(-c2ccccc2)c(Cl)c1/C=C(\C#N)C(=O)NC(C)C | -102 | ? | 23µM | ? | –
O=C(Nc1ccc(Oc2ccccc2)cc1)C1CCCO1 (stereo not given) | – | ? | 7.3µM | – | –
COc1ccc(-c2cc(C(=O)Nc3cccc(S(=O)(=O)NCc4ccco4)c3)c3ccccc3n2)cc1OC | ? | ? | 12µM | – | ?
Nc1sc2c([n+]1CCCS(=O)(=O)[O-])CCCC2 | – | – | – | – | –
CC(=O)Nc1cc2c(cc1NC(=O)Cn1nc(-c3ccc(F)cc3)ccc1=O)OCCO2 | – | – | – | – | –
O=[N+]([O-])c1cccc(S(=O)(=O)N2CCC(c3nc(-c4ccncc4)no3)CC2)c1 | – | – | – | – | –
Cc1sc2ncn(CC(=O)N3CCN(c4cccc(Cl)c4)CC3)c(=O)c2c1S(=O)(=O)N1CCC(C)CC1 | · | · | · | – | –
CN(C)CCNC(=O)c1cccc(NS(=O)(=O)c2ccc(Cl)c(Cl)c2)c1 | ? | – | – | – | –
O=C(Nc1cccc2nsnc12)c1cc2c(cc1Cl)Sc1nccn1S2(=O)=O | – | – | – | ? | –
COc1ccccc1/C=C1\CCCC2=C1Nc1nnnn1C2c1ccccc1OC (stereo not given) | -101 | ? | ? | ? | 8.2µM
CCOc1ccccc1CNC(=O)c1cc2n(n1)CCCN(Cc1ccc(C)cc1)C2=O | · | · | · | – | –
CN(C)S(=O)(=O)Oc1cccc(C(=O)Nc2ccc(Cl)cc2)c1 | -63 | – | ? | 9.2µM | –
COCCNC(=S)NC1CC2CCCC(C1)N2Cc1cccs1 (stereo not given) | – | – | – | – | –
CCCNC(=O)Nc1ccc2c(c1)N(C)C(=O)c1ccccc1S2 | – | – | – | ? | 21µM
CC1CN(S(=O)(=O)c2cccc(C(=O)Nc3ccc(S(=O)(=O)NC4=NCCCCC4)cc3)c2)CC(C)O1 (stereo not given) | – | – | – | – | –
COc1cc(C(=O)NCC(=O)N/N=C/c2ccc(-c3ccc([N+](=O)[O-])cc3)o2)cc(OC)c1OC | ? | ? | – | – | –
COc1ccc(N2CC(NC(=O)CCc3ccccc3)CC2=O)cc1OC (stereo not given) | · | · | · | – | –
SMILES | IL-1B inflam inh | SW480 rereplic | MCF10A rereplic | KB-3-1 tox | KB-V1 cytotox
CC1CCCN(C(=O)c2ccc([N+](=O)[O-])o2)C1 (stereo not given) | – | ? | – | – | –
Cc1nc([N+](=O)[O-])c(Br)n1Cc1ccc(Cl)c(Cl)c1 | -60.1 | ? | 20.6µM | ? | ?
COc1cccc(-c2coc3c(C)c4oc(=O)c(CC(=O)O)c(C)c4cc23)c1 | – | – | – | – | –
Cc1[nH]c2ccccc2c1CCN(Cc1cccs1)C(=S)Nc1ccccc1 | – | – | – | – | ?
CN(C)S(=O)(=O)N1CCCC(C(=O)c2ccc(-c3ccccc3)cc2)C1 (stereo not given) | – | – | – | – | –
COCCCNc1oc(-c2cccs2)nc1S(=O)(=O)c1ccc(C)cc1 | – | – | – | – | 15µM
